Experimental data taken from PubChem BioAssay (EPA / NIEHS).
Records with an inconclusive call do not appear. Where a structure was tested more than once in an assay, its records may differ in their call. Active and inactive are the calls of the source. How the source made its calls, unless noted: active means hit-call score of the fitted dose curve at least 0.9, where 1 is the maximum; inactive means score below 0.9.

Experiments:
[1] = biological target: Estrogen receptor (Homo sapiens) (UniProt P03372); experiment: OT_ERa_GFPERaERE_0480: Odyssey Thera (OT) 8-hour HeLa Transcription Induction Assay for Estrogen Receptor (AID 2283381)
Estrogen receptor (Homo sapiens), sequence (P03372 whole entry, looked up): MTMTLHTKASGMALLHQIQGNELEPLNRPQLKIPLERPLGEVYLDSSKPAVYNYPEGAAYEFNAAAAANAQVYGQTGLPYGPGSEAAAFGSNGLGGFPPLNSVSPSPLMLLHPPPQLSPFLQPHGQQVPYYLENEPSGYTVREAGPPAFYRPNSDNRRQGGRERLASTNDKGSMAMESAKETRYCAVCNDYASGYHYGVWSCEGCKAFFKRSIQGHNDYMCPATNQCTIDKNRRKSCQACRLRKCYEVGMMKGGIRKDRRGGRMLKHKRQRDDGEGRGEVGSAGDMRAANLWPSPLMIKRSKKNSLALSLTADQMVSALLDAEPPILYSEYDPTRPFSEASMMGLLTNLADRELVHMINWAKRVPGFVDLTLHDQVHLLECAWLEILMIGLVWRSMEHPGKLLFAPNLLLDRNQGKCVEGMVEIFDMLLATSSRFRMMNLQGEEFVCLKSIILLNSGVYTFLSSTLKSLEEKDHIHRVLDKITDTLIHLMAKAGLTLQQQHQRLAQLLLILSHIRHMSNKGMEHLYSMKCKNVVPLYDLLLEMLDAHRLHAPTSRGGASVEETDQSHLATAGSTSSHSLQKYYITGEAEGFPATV
How it was run: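 Human cervical HeLa cells were treated for 8 hours, after which ERE-driven GFP induction was measured by fluorescence microscopy; increases over DMSO baseline defined activity.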

[2] = biological target: Estrogen receptor (Homo sapiens) (UniProt P03372); experiment: OT_ERa_GFPERaERE_0120: Odyssey Thera (OT) 2-hour HeLa Transcription Induction Assay for Estrogen Receptor (AID 2283382; active means hit-call score of the fitted dose curve at least 0.9, where 1 is the maximum)
How it was run: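 Cells (human cervical HeLa) receive compound, incubate 2 hours, then are imaged for fluorescent reporter induction. Images are quantified by high content analysis, and activity is fitted as gain of signal against DMSO.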

[3] = biological target: Retinoic acid receptor RXR-alpha (Homo sapiens) (UniProt P19793); experiment: OT_NURR1_NURR1RXRa_0480: Odyssey Thera (OT) 8-hour HEK293T Protein Complementation Assay for Nurr1/retinoid X receptor (RXR) (AID 2283385; active means hit-call score of the fitted dose curve at least 0.9, where 1 is the maximum)
Retinoic acid receptor RXR-alpha (Homo sapiens), sequence (P19793 whole entry, looked up, the tested form may be a part): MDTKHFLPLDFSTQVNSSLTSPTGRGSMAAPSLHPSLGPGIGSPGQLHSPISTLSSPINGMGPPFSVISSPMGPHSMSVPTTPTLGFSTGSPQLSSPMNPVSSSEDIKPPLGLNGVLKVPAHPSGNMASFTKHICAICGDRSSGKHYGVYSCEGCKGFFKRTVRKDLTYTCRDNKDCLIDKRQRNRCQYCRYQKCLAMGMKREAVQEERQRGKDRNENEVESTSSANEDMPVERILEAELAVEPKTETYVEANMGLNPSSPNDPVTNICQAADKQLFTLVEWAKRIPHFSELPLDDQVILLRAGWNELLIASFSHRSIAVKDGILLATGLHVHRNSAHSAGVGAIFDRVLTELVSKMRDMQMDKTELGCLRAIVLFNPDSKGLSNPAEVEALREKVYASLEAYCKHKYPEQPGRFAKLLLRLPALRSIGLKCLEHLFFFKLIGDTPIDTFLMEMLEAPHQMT
How it was run: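 Interaction of bait and prey reconstitutes a functional reporter, whose fluorescence was measured in HEK293T cells dosed with compound for 8 hours. Signal gain relative to DMSO defined the single endpoint.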

[4] = biological target: Retinoic acid receptor RXR-alpha (Homo sapiens) (UniProt P19793); experiment: OT_NURR1_NURR1RXRa_1440: Odyssey Thera (OT) 24-hour HEK293T Protein Complementation Assay for Nurr1/retinoid X receptor (RXR) (AID 2283386; active means hit-call score of the fitted dose curve at least 0.9, where 1 is the maximum)
How it was run: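 Steps: fragment-tagged Nurr1 and RXRα expressed in HEK293T; compounds added; after 24 h, complemented reporter quantified by fluorescence intensity; signal increase over DMSO fitted as the single endpoint.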

[5] = biological target: Peroxisome proliferator-activated receptor gamma (Homo sapiens) (UniProt P37231); experiment: OT_PPARg_PPARgSRC1_1440: Odyssey Thera (OT) 24-hour Protein-Complementation Assay for Peroxisome Proliferator-activated Receptor Gamma/ SRC-1 Co-activator (AID 2283388; active means hit-call score of the fitted dose curve at least 0.9, where 1 is the maximum)
Peroxisome proliferator-activated receptor gamma (Homo sapiens), sequence (P37231 whole entry, looked up, the tested form may be a part): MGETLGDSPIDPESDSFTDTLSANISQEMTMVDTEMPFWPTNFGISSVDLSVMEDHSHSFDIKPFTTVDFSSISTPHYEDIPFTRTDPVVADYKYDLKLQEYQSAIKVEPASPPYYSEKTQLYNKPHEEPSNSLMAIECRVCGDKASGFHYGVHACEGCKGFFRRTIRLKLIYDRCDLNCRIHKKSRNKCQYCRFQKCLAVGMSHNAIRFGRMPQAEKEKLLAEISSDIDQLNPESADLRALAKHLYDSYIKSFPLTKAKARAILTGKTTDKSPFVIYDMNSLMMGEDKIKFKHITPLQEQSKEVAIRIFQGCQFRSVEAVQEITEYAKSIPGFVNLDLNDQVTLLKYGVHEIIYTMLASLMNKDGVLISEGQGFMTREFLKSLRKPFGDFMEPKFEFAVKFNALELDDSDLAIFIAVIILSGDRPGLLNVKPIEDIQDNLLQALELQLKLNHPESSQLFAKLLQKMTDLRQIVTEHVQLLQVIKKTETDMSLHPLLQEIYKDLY
How it was run: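 HEK293T transiently transfected with PPARg/SRC-1 split-Venus YFP fusions 48 h before dosing, then treated 24 h at 37C. Fixed cells imaged; nuclear/cytoplasmic 488 nm fluorescence ratio, gain of signal versus DMSO.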

[6] = CEETOX_H295R_11DCORT: CeeTox H295R High-throughput Steroidogenesis Assay for 11-Deoxycortisol (11DCORT) (AID 2283432); settings: actives raise or lower the signal;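 on AC50: 11-deoxycortisol secreted into the medium measured by LC-MS/MS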
How it was run: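 H295R cells prestimulated 48 h with 10 uM forskolin, then exposed 48 h to chemical in 0.1% DMSO. 11-Deoxycortisol in medium quantified by HPLC-MS/MS after MTBE extraction; bidirectional fit versus DMSO. MTT viability read in same wells.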

[7] = CEETOX_H295R_OHPREG: CeeTox H295R High-throughput Steroidogenesis Assay for OH-Pregnenolone (OHPREG) (AID 2283434); settings: actives raise or lower the signal
How it was run: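 H295R, 10 uM forskolin pre-stim 48 h; test chemical 48 h, 0.1% DMSO final. MTBE extraction, reverse-phase C18 HPLC-ESI+ MS/MS of medium. Gain/loss vs DMSO; viability by MTT in same wells.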

[8] = CEETOX_H295R_OHPROG: CeeTox H295R High-throughput Steroidogenesis Assay for OH-Progesterone (OHPROG) (AID 2283435); settings: actives raise or lower the signal;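 on AC50: human adrenal H295R cells primed 48 h with 10 µM forskolin; 17alpha-hydroxyprogesterone secreted into medium measured by HPLC-MS/MS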
How it was run: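 Steps: seed H295R cells and adhere overnight; stimulate with 10 uM forskolin for 48 h; replace with chemical-containing medium (0.1% DMSO) for 48 h; extract medium with MTBE; quantify 17alpha-hydroxyprogesterone by reverse-phase C18 HPLC-MS/MS against a 7-point curve.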

[9] = CEETOX_H295R_CORTIC: CeeTox H295R High-throughput Steroidogenesis Assay for Corticosterone (CORTIC) (AID 2283437); settings: actives raise or lower the signal;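 further: corticosterone secreted into medium quantified by mass spectrometry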
How it was run: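 48 h forskolin (10 uM) prestim, then 48 h chemical exposure, final DMSO 0.1%. Readout: corticosterone in medium by LC-MS/MS after MTBE extraction. Gain/loss fit vs DMSO; MTT viability in same wells.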

[10] = CEETOX_H295R_CORTISOL: CeeTox H295R High-throughput Steroidogenesis Assay for Cortisol (AID 2283438); settings: actives raise or lower the signal
How it was run: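 Cortisol synthesis by H295R cells is measured 48 h after chemical dosing, following a 48 h stimulation with 10 uM forskolin. Hormone is extracted and quantified by HPLC-MS/MS, and activity is fitted bidirectionally against the DMSO control.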

[11] = CEETOX_H295R_DOC: CeeTox H295R High-throughput Steroidogenesis Assay for DOC (AID 2283439); settings: actives raise or lower the signal
How it was run: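 Steps: seed H295R, adhere overnight; 10 uM forskolin 48 h; replace with chemical medium (0.1% DMSO) 48 h; collect medium, MTBE extraction, HPLC-MS/MS for DOC. Viability then checked by MTT; cytotoxic chemicals diluted until viability ≥70%.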

[12] = CEETOX_H295R_PROG: CeeTox H295R High-throughput Steroidogenesis Assay for Progesterone (PROG) (AID 2283442); settings: actives raise or lower the signal;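 on AC50: human H295R adrenal cells primed with 10 µM forskolin before dosing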
How it was run: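 H295R adrenal cells prestimulated 48 h with 10 uM forskolin, then exposed 48 h to test chemical in 0.1% DMSO. Progesterone in medium quantified by HPLC-MS/MS after MTBE extraction; viability checked by MTT in same wells.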

[13] = read-out: Tumor necrosis factor receptor superfamily member 6 (Homo sapiens) (UniProt P25445); experiment: LTEA_HepaRG_FAS: Life Technologies and Expression Analysis (LTEA) Assay for Fas cell surface death receptor (FAS) using HepaRG (AID 2283447); settings: mRNA level, 48 h; actives raise or lower the signal
How it was run: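 Differentiated HepaRG cells in serum-free induction medium were exposed 48 h to 8 half-log concentrations up to 100 uM in 0.5% DMSO, in duplicate. FAS mRNA was measured by qRT-PCR normalised to ACTB, GAPDH and POLR2A; bidirectional fit versus DMSO.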

[14] = read-out: Fatty acid synthase (Homo sapiens) (UniProt P49327); experiment: LTEA_HepaRG_FASN: Life Technologies and Expression Analysis (LTEA) Assay for Fatty Acid Synthase (FASN) using HepaRG (AID 2283448); settings: mRNA level, 48 h; actives raise or lower the signal;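 on AC50: differentiated human HepaRG liver cells in serum-free induction medium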
How it was run: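 Cells were plated, cultured 48 h, switched to serum-free induction medium, then dosed in duplicate (max 100 uM, half-log dilutions, 0.5% DMSO) for 48 h. RNA was then isolated and FASN quantified by qRT-PCR.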

[15] = read-out: Cyclin D2 (CCND2), CCND2 (gene 894); experiment: LTEA_HepaRG_CCND2: Life Technologies and Expression Analysis (LTEA) Assay for Cyclin D2 (CCND2) using HepaRG (AID 2283449); settings: mRNA level, 48 h; actives raise or lower the signal;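 further: CCND2 transcript measured by TaqMan qRT-PCR and normalised to three housekeeping genes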
How it was run: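 HepaRG, 48 h dosing, 8-pt half-log curve from 100 uM, 0.5% DMSO; duplicate wells. Readout: CCND2 transcript by microfluidic qRT-PCR, housekeeping-normalised; bidirectional fit vs DMSO baseline.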

[16] = biological target: Bile acid receptor (Homo sapiens) (UniProt Q96RI1); experiment: OT_FXR_FXRSRC1_0480: Odyssey Thera (OT) 8-hour HEK293T Protein-Complementation Assay for Farnesoid X receptor/SRC-1 Co-activator (AID 2283383; active means hit-call score of the fitted dose curve at least 0.9, where 1 is the maximum)
Bile acid receptor (Homo sapiens), sequence (Q96RI1 whole entry, looked up): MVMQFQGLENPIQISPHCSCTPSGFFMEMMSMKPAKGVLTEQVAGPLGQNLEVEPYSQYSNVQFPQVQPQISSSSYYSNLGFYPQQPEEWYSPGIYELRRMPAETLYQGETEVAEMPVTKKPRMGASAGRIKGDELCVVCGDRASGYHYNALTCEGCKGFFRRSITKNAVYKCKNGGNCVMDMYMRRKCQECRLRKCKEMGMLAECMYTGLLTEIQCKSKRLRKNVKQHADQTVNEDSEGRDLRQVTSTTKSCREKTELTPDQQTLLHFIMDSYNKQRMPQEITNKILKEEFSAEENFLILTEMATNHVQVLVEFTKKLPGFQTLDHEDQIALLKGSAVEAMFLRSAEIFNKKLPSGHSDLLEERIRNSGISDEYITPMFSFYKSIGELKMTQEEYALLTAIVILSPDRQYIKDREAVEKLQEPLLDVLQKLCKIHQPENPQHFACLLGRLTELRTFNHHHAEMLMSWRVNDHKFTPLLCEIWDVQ
How it was run: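 PCA, HEK293T, 8 h compound exposure; FXR–SRC-1 binding reconstitutes split reporter; fluorescence intensity; positive-direction fit vs DMSO.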

[17] = CEETOX_H295R_ANDR: CeeTox H295R High-throughput Steroidogenesis Assay for Androstenedione (ANDR) (AID 2283436); settings: actives raise or lower the signal;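 further: human H295R adrenal cells exposed for 48 h with androstenedione measured in medium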
How it was run: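 48 h chemical exposure, H295R cells, DMEM/F12 + ITS+ and Nu-Serum. Medium androstenedione: MTBE extraction, C18 reverse-phase HPLC, ESI+ MS/MS. Fit bidirectional vs DMSO; MTT viability in same wells.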

[18] = CEETOX_H295R_ESTRADIOL: CeeTox H295R High-throughput Steroidogenesis Assay for Estradiol (AID 2283440); settings: actives raise or lower the signal;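 further: estradiol secreted into medium quantified by LC-MS/MS after dansyl derivatisation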
How it was run: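 H295R cells pre-stimulated 48 h with 10 uM forskolin, then exposed 48 h to chemical in 0.1% DMSO. Medium estradiol quantified by MTBE extraction, dansyl derivatisation and HPLC-MS/MS; bidirectional fit versus DMSO; MTT viability required >/=70%.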

[19] = CEETOX_H295R_ESTRONE: CeeTox H295R High-throughput Steroidogenesis Assay for Estrone (AID 2283441); settings: actives raise or lower the signal;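 on AC50: human adrenal H295R cells prestimulated with forskolin for two days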
How it was run: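 Estrone secreted into medium quantified by LC-MS/MS after dansyl chloride derivatization, following 48 h chemical exposure (0.1% DMSO final) of forskolin-prestimulated (10 uM, 48 h) H295R cells; gain or loss fitted against DMSO; MTT viability in same wells.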

Measured: AC50

Fatty acid synthase (Homo sapiens), sequence (P49327 whole entry, looked up): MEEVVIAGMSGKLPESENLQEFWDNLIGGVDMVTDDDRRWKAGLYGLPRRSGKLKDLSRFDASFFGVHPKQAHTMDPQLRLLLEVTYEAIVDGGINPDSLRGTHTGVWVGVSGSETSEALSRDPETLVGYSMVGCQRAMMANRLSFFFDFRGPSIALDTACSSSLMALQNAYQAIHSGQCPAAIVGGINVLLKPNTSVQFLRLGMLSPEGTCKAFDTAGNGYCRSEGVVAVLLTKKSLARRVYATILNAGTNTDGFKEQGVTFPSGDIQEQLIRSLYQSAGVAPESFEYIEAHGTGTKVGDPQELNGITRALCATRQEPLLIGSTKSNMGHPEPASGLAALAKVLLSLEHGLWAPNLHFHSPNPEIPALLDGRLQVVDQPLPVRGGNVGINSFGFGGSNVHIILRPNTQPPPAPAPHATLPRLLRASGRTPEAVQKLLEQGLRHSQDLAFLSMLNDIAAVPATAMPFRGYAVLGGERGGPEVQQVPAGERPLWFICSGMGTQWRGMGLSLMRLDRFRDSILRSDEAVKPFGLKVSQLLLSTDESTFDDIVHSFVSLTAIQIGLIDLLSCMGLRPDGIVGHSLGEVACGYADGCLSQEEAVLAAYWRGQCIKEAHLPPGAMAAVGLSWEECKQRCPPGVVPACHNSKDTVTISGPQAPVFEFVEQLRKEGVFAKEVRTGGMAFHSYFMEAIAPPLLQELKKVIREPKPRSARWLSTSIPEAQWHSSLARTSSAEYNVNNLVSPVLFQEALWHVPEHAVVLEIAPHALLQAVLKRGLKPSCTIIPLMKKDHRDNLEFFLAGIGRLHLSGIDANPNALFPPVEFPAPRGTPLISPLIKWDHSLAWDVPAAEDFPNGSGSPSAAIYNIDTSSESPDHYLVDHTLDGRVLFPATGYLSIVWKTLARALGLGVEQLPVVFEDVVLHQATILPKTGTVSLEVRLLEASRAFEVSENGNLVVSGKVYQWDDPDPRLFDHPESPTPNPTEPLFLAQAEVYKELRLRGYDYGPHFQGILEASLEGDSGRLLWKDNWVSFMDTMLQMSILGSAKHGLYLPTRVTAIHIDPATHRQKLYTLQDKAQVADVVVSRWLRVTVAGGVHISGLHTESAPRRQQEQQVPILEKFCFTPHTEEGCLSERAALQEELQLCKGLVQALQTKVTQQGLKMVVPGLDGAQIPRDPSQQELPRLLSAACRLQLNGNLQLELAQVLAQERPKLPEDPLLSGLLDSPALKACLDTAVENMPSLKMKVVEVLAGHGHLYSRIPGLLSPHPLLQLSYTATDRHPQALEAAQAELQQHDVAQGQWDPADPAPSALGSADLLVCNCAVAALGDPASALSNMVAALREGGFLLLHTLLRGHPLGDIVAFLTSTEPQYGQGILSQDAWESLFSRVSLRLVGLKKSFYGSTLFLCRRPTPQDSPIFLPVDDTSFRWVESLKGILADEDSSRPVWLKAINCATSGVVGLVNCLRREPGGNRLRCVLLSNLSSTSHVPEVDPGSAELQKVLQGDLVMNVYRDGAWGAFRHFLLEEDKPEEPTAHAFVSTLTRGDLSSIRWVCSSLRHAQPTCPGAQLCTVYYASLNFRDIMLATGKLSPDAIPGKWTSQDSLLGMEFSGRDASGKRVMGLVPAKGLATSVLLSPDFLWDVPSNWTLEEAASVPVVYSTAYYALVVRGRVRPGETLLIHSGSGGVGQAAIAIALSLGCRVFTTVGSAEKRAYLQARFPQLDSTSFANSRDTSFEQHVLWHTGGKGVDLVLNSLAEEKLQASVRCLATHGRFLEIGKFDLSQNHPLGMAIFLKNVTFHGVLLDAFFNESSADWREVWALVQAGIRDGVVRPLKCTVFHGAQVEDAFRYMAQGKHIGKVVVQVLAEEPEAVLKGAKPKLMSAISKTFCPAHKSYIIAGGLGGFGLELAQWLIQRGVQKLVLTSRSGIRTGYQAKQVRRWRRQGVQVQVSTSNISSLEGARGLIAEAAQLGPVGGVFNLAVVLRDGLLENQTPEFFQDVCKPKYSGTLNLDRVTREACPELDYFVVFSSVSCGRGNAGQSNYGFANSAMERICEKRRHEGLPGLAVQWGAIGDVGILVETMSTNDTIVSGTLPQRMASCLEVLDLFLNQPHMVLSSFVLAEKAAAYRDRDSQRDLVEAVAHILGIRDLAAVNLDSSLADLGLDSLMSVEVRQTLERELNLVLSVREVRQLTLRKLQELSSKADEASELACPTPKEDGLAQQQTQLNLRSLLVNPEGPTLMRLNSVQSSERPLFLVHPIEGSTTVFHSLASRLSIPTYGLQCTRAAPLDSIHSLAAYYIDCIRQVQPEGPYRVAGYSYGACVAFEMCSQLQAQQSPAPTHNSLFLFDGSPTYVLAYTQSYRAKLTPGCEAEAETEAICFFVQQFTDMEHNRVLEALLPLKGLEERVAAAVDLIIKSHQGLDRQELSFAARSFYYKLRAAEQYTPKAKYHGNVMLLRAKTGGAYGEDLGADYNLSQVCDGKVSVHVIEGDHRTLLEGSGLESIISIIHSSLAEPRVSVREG

Nc1ccc(Cl)cc1
active: [4] 2.33 µM | [8] 25.5 µM | [11] 50 µM | [12] 16.5 µM
inactive: [1] | [2] | [3] | [4] | [5] | [6] | [7] | [9] | [10] | [13] | [14] | [15]

CO/N=C(/C(=O)OC)c1ccccc1COc1ccccc1C
active: [1] 15.7 µM | [2] 21.9 µM | [16] 13.4 µM | [6] 3.98 µM | [7] 13.1 µM | [8] 4.07 µM | [17] 21.2 µM | [10] 9.52 µM | [12] 4.24 µM
inactive: [3] | [9] | [11]

CCCCN(CCCC)SN(C)C(=O)Oc1cccc2c1OC(C)(C)C2
active: [3] 86.2 µM | [4] 84.7 µM
inactive: [1] | [2] | [3] | [4] | [5] | [13] | [14] | [15]

Cc1ccc(N)cc1N
active: [14] 14.7 µM
not listed: [8] | [10] | [12] | [17]
inactive: all other assays above

CCCCN(CCCC)N=O
inactive: [1] | [2] | [16] | [3] | [4] | [5] | [13] | [14] | [15]

CCNc1nc(Cl)nc(NC(C)(C)C)n1
active: [7] 9.93 µM | [19] 1.51 µM
inactive: all other assays above
